Screening results (PubChem)
A selection: hits, their analogues and other compounds. The true share with any hit is near 21%.
Pf growth 96h: inhibits malaria parasite growth, 96 h; P. falciparum luciferase reporter growth, 96 h; Potency, µM (highest dose often 28.7 µM), hits mostly inhibitors; 320,000 compounds, 6.9% hits
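Erythrocytes infected with luciferase-expressing P. falciparum were dispensed at 2% hematocrit and 0.05% parasitemia (final), then incubated with compounds 96 hours at 37 C in 5% CO2. Luminescence after detection reagent addition reported growth.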
NS1 function inh: inhibitors of influenza NS1 protein function; 270,000 compounds, 0.4% hits; AID 2326; Potency, µM (highest dose often 46.1 µM); calls by dose curve; note: actives are rising curves; nearly all actives have a fitted effect of over 50% in size
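S. cerevisiae expressing influenza A NS1, grown in glucose, washed, then diluted 1:100 into pH 6.0 -URA galactose medium with 23 nl compound. Growth recovery read as OD600; NS1-free strain serves as control.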
CHX counter: affects cycloheximide protein synthesis inhibition readout, counter-screen | max response, % | AID 2314 | 300,000 compounds, 12% hits | cell reporter, cycloheximide protein synthesis inhibition counterscreen; in the data active = max response mostly above about 13%, no sharp cut-off; inactive = mostly below about 14%; note: read at 38.3 µM for the half of the compounds with a filed dose
SARS PLP yeast: SARS-CoV PLP inhibition in yeast. S. cerevisiae expressing SARS-CoV PLpro, growth rescue. Potency, µM (highest dose often 32.9 µM), usual class: activators. 330,000 compounds, 0.19% hits. AID 485353; calls by dose curve; note: nearly all actives have a fitted effect of over 55% in size
Pf growth 48h: P. falciparum growth inhibition at 48 hours (one generation). P. falciparum luciferase growth in erythrocytes, 48 h. AID 504832. Potency, µM (doses to about 28.7 µM), most hits filed as inhibitors. 310,000 compounds, 5.9% hits
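Cell-based growth assay: transgenic P. falciparum expressing firefly luciferase, cultured in red cells within RPMI 1640 containing 0.5% w/v Albumax, 24 mM bicarbonate and gentamycin. A drop in luciferase activity indicates inhibition.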
Shiga inhibitor: blocks Shiga toxin action in Vero cells; Vero cells, Shiga toxin protein synthesis inhibition reporter; inhibition, % at 38.7 µM; 290,000 compounds, 9.2% hits; in the data active = inhibition mostly above about 28%, no sharp cut-off; inactive = mostly below about 43%
Of the large screens only hits and unclear results are named; the others gave an inactive call; ! = a repeat was not active. Unless noted, calls come from the whole dose curve; as a rule, active = well fitted inhibition curve with a large enough effect; inconclusive = small, poorly fitted or top-dose-only effect, or another doubt; inactive = no such curve, though single readings can be large or run the other way.

CCOC(=O)N1CCN(C(=O)c2cn(C)c3ccc(S(=O)(=O)N4CCOCC4)cc3c2=O)CC1	Pf growth 96h 12µM
O=C(CN1c2cccc3cccc(c23)S1(=O)=O)NCc1ccc2c(c1)OCO2	Pf growth 96h inconclusive, Pf growth 48h inconclusive
NC(=O)C1CC(=O)N(c2ccc(OCc3ccc(F)cc3)cc2)C1 (stereo not drawn)	CHX counter 37, Shiga inhibitor 94
O=C(c1cccc(F)c1)N1CCN(Cc2ccco2)CC1	Pf growth 96h 6.6µM
COc1cccc(NC(=O)CN(C)C(=O)C(C)Sc2ccccc2)c1 (stereo not drawn)	Pf growth 48h inconclusive (no result: NS1 function inh, CHX counter, Shiga inhibitor)
CCCCNC(=O)CS(=O)Cc1nc(-c2ccc(C)cc2)oc1C (stereo not drawn)	NS1 function inh inconclusive (no result: Pf growth 48h)
NC(=O)c1ccsc1NC(=O)COC(=O)COc1ccccc1[N+](=O)[O-]	none (no result: NS1 function inh, CHX counter, Shiga inhibitor)
COc1ccc(C)cc1NC(=O)C(=O)c1cn(CC(=O)N2CCCC2)c2ccccc12	Pf growth 96h 8.3µM, Pf growth 48h inconclusive
COc1cccc(/C=N/Nc2ncccc2[N+](=O)[O-])c1OC	none
c1ccc(C(c2ccccc2)N2CCN(c3nc4ccccc4n4cnnc34)CC2)cc1	Pf growth 96h 1.7µM, Pf growth 48h 1.9µM
O=C1C(Cl)=C(NCCN2CCOCC2)C(=O)c2ccccc21	Pf growth 96h inconclusive, CHX counter 31.9, Pf growth 48h inconclusive, Shiga inhibitor 63.0
COc1ccc(C(=O)CSc2nnc(CNC(=O)c3ccco3)n2C)cc1	none
Cc1ccc(Nc2cc(C)c3c(O)cccc3n2)cc1C	Pf growth 96h 2.62µM, CHX counter 46.4, Pf growth 48h 2.62µM, Shiga inhibitor 76.4
O=C(COc1ccccc1[N+](=O)[O-])Nc1ccc2c(c1)OCO2	Pf growth 96h inconclusive, CHX counter 31, Shiga inhibitor 66
Cc1ccc(C(=O)c2cc(Br)ccc2N)cc1	Pf growth 96h 1.65µM, CHX counter 22.2, Shiga inhibitor 44.6 (no result: NS1 function inh)
COc1ccc(OC)c(C(=O)Cn2c3[n+](c4ccc(C(F)(F)F)cc42)CCCCC3)c1	Pf growth 96h 0.52µM, Pf growth 48h inconclusive
CCN1CCCC1CNC(=O)c1nn(-c2ccc(C)cc2)c(=O)c2c1c1ccccc1n2C (stereo not drawn)	none (no result: Pf growth 96h, CHX counter, SARS PLP yeast, Pf growth 48h, Shiga inhibitor)
COc1ccc(-c2cc(C)no2)cc1S(=O)(=O)N1CCN(c2ccccc2F)CC1	none
COc1cccc(C(=O)C2CCCN(Cc3cn(CC(N)=O)c4ccccc34)C2)c1 (stereo not drawn)	Pf growth 48h inconclusive
CCCn1c(C)cc(C(=O)COc2ccc(C)nc2[N+](=O)[O-])c1C	CHX counter 15.1, Shiga inhibitor 85.0
CC1CN(S(=O)(=O)c2cccc(C(=O)Nc3cc(Cl)ccc3N3CCOCC3)c2)CC(C)O1 (stereo not drawn)	Pf growth 96h 9.28µM, Pf growth 48h 9.28µM (no result: NS1 function inh, CHX counter, Shiga inhibitor)
COc1cccc(NC2c3ccccc3C(=O)N2Cc2ccccc2Cl)c1 (stereo not drawn)	Pf growth 96h inconclusive, Pf growth 48h inconclusive
Cc1csc(NC(=O)C2CC(=O)N(c3ccc(C)c(C)c3)C2)n1 (stereo not drawn)	NS1 function inh inconclusive
C=CCNC(=S)Nc1ccc2nc(C)c(C)nc2c1	CHX counter 27
Cc1nnc(C)n1/N=C/c1ccc2c(c1)OCCO2	none
Nc1c(C(=O)Nc2cccc(F)c2)nnn1-c1cccc(C(F)(F)F)c1	Pf growth 96h inconclusive, CHX counter 18, Shiga inhibitor 60 (no result: NS1 function inh)
C/C(=N\Nc1cc(C)nc(-c2ccccc2)n1)c1cccc([N+](=O)[O-])c1	Pf growth 96h 0.41µM, Pf growth 48h 12µM
Cc1ccc2c(c1)sc(=NC(=O)c1cccs1)n2C	none
COc1ccccc1C(=O)Oc1ccc(C(C)(C)C)cc1	CHX counter 29.4 (no result: Pf growth 48h)
O=C(Nc1ccc2ccccc2c1)C(c1ccccc1)C1CCCC1 (stereo not drawn)	Pf growth 96h 2.1µM, Pf growth 48h 8.3µM
COc1cc2cc(C(=O)N3CCOCC3)cc(-c3ccc(C)cc3)c2cc1OC	Pf growth 96h 8.3µM, Pf growth 48h inconclusive
O=C(N/N=C/c1ccc(OC(=O)c2cccs2)cc1)c1ccccn1	CHX counter 45, Shiga inhibitor 53
Cc1ccc(-c2c[n+](CC(=O)Nc3c(C)cccc3C)c3n2CCC3)cc1	Pf growth 96h 15µM, Pf growth 48h inconclusive
O=C(NNC(=S)NC(=O)c1cccnc1)c1ccccc1	Pf growth 96h inconclusive, Pf growth 48h inconclusive
Cc1nccnc1Sc1ccccc1	none
CC(C)c1ccc(S(=O)(=O)/N=C2/C=C(Sc3ncn[nH]3)C(=O)c3ccccc32)cc1	Pf growth 96h inconclusive, CHX counter 35.8, Pf growth 48h 1.31µM, Shiga inhibitor 77.7
